High-throughput results from PubChem.
An excerpt weighted towards active compounds, which were near 12% of everything screened.
L3MBTL1 inh = blocks human L3MBTL1; Potency, µM (titrated, usually from 57.1 µM), actives largely listed as inhibitors; 0.66% of 230,000 active; Q9Y468; AlphaScreen L3MBTL1–H3K9me1 peptide binding; AID 485360; further: nearly all actives have a fitted effect of over 60% in size
Target sequence (Q9Y468 whole entry, looked up): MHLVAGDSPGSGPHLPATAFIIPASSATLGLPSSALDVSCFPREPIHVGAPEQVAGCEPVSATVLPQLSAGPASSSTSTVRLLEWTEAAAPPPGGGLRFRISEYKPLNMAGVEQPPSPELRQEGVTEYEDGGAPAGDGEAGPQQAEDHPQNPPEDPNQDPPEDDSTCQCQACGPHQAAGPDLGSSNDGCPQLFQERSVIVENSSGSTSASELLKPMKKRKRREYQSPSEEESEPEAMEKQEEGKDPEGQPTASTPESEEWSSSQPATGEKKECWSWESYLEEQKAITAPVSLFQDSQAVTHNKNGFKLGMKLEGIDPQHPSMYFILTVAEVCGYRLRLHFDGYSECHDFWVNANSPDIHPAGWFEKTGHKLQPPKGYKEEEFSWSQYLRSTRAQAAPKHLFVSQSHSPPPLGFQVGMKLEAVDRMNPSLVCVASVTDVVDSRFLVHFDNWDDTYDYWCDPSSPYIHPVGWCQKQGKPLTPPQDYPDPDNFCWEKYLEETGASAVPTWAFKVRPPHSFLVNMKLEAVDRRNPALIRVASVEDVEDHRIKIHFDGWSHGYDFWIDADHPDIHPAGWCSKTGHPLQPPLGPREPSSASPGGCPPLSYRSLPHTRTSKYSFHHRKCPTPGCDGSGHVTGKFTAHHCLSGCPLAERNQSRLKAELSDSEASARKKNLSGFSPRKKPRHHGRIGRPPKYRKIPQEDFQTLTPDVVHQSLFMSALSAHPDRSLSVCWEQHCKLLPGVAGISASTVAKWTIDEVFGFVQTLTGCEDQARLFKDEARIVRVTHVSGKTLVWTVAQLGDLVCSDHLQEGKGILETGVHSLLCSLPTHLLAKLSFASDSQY
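AlphaScreen assay: L3MBTL1 (50 nM final) was preincubated 30 min at room temperature with biotinylated H3(1-15)K9me1 peptide (75 nM final), then 30 min with library compounds; streptavidin donor and nickel chelate acceptor beads (10 ug/mL final) added, 30 min dark.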
Sfp inh = blocks B. subtilis Sfp PPTase activity. Q9F4F7. Potency, µM, hits mostly inhibitors. Biochemical Sfp PPTase activity, qHTS. 3.5% of 310,000 active;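 further: the enzyme is Sfp with the accession as filed and its product quenches rhodamine fluorescence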
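Fluorescence-quenching assay: 15 nM Sfp-PPTase preincubated 15 min at room temperature with compound, then 5 uM rhodamine-CoA and 12.5 uM BHQ-2-labelled YbbR peptide added. Fluorescence (ex 525/em 598 nm) read at start and after 30 min; difference gives rate.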
HP1b binding inh = blocks HP1-beta chromodomain binding to methylated histone tails | Potency, µM (titrated, usually from 114 µM), hits mostly inhibitors | AlphaScreen HP1-beta / biotin-H3K9me3 peptide binding | 0.56% of 390,000 active | AID 540317; further: nearly all actives have a fitted effect of over 70% in size
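Compound inhibition of the preformed complex between 50 nM HP1-beta and 50 nM biotinylated H3K9me3 peptide was read by AlphaScreen. Buffer was PBS pH 7.4 with 0.01% Tween-20. Incubations ran 30 min at room temperature, with 10 ug/mL donor/acceptor beads.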
BAZ2B block = BAZ2B (human) inhibition | Q9UIF8 | AlphaScreen BAZ2B-H3K14Ac peptide displacement | Potency, µM (top dose mostly 114 µM), hits mostly inhibitors | 4.4% of 360,000 active | AID 504333; further: nearly all actives have a fitted effect of over 60% in size
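Complex of BAZ2B and biotin-H3K14Ac (50 nM apiece) forms over 30 min at RT, then faces library compounds up to 110 uM for another 30 min; AlphaScreen beads added, 20 min dark incubation, luminescence read.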
G9a block = inhibitors of human histone lysine methyltransferase G9a; Q96KQ7; G9a H3K9 monomethylation, AlphaScreen, 2 h; Potency, µM (highest dose often 102 µM), hits mostly inhibitors; 8.8% of 350,000 active; AID 504332; further: nearly all actives have a fitted effect of over 75% in size
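AlphaScreen read-out: biotin-H3K9 peptide (500 nM) methylation by 20 nM enzyme with 20 uM SAM, 2 h at room temperature after 15 min compound preincubation; anti-monomethyl H3K9 antibody plus donor/acceptor beads, 10 min dark.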
JMJD2A Tudor = blocks the human JMJD2A Tudor domain; AID 504339; Potency, µM (highest dose often 114 µM), most hits filed as inhibitors; 4.4% of 390,000 active; AlphaScreen JMJD2A-Tudor / H3K4me3 peptide binding; O75164; further: nearly all actives have a fitted effect of over 50% in size
Each line names hits and unclear results; the compound was inactive in the other large screens; ! = not confirmed by another sample. The call rests on the fitted dose curve; in most records, active means well fitted curve in the direction sought with a large enough effect; inconclusive means small, poorly fitted or top-dose-only effect, or another doubt; inactive means no such curve, though single readings can be large; an effect the other way counts as inactive or inconclusive.

CCN1C(=NCCN2CCOCC2)N[C@@H](CCc2ccccc2)C(C(=O)OC)=C1C	none (no result: L3MBTL1 inh, HP1b binding inh, JMJD2A Tudor)
O=C(N/N=C/C=C\c1ccccc1[N+](=O)[O-])c1ccco1	G9a block inconclusive
CCn1c(C2CCN(S(=O)(=O)c3ccc(OC)cc3)CC2)n[nH]c1=S	G9a block 14.1µM, JMJD2A Tudor 6.31µM (no result: L3MBTL1 inh)
CC(C)N1CCc2c(sc(NC(=O)Cc3ccccc3)c2C(N)=O)C1	BAZ2B block inconclusive
COC(=O)c1c(NC(=O)C2(C)Cc3ccccc3C(=O)O2)sc2c1CCCC2 (stereo unspecified)	Sfp inh inconclusive, HP1b binding inh inconclusive, G9a block 20µM
CN(c1ccccc1)S(=O)(=O)c1ccc(NC(=O)CC(=O)c2ccccc2)cc1	none (no result: L3MBTL1 inh, Sfp inh, BAZ2B block, G9a block)
Cc1ccc2c(=O)c(C(=O)c3cccc(Cl)c3)cn(CC(=O)Nc3ccccc3C(F)(F)F)c2n1	none (no result: L3MBTL1 inh, Sfp inh)
O=C(Cn1cnc2cc([N+](=O)[O-])ccc2c1=O)Nc1ccccc1-c1ccccc1	JMJD2A Tudor inconclusive (no result: G9a block)
CCCCNC(=O)c1ccc2c(c1)NC(=O)C(CS(=O)(=O)Cc1cccc(C)c1)N2 (stereo unspecified)	G9a block 14µM (no result: L3MBTL1 inh, Sfp inh)
Oc1ccc2ccccc2c1-c1sc(Nc2ccccc2)n[n+]1-c1ccc(F)cc1	BAZ2B block inconclusive, G9a block 39.8µM, JMJD2A Tudor inconclusive
CCOC(=O)C1=C(C)OC(N)=C(C#N)C1c1c(C)nn(-c2ccccc2)c1Cl (stereo unspecified)	Sfp inh 56µM, G9a block inconclusive, JMJD2A Tudor inconclusive
CCOC(=O)NN=C1c2ccccc2-c2ccccc21	none
CCn1c(=O)cc(OCC(=O)N2CCN(c3ccc(OC)cc3)CC2)c2ccccc21	BAZ2B block inconclusive (no result: L3MBTL1 inh, Sfp inh)
CN(C)CCCn1c(=O)n(CCc2ccccc2)c(=O)c2c3c(sc21)CCCCC3	BAZ2B block inconclusive, JMJD2A Tudor 56µM
CCCOc1ccc(N/C=C/C(=O)c2ccc(OC)c(OC)c2)cc1	JMJD2A Tudor 28µM (no result: G9a block)
O=C(NCCCN1CCOCC1)c1cccc(S(=O)(=O)N2CCN(c3ccccc3)CC2)c1	none (no result: Sfp inh)
O=C(NCCc1ccc(Cl)cc1)C(=O)NCC(c1ccco1)S(=O)(=O)c1ccc(Cl)cc1 (stereo unspecified)	none (no result: L3MBTL1 inh, Sfp inh)
CC(=O)O[C@@H]1[C@@H](O)CN[C@@H]1Cc1ccccc1	none (no result: L3MBTL1 inh, BAZ2B block, G9a block)
CCCCn1c(N)c(N(CCOC)C(=O)CCCn2c(=O)oc3ccccc32)c(=O)[nH]c1=O	none (no result: L3MBTL1 inh, Sfp inh, BAZ2B block, G9a block)
CCN(C(=O)c1ccc(S(=O)(=O)N2CCCC2)cc1)C1CCS(=O)(=O)C1 (stereo unspecified)	none (no result: Sfp inh)
COc1cc(NC(=O)Cn2c(=O)n(CC(=O)NCCc3ccc(OC)c(OC)c3)c(=O)c3sccc32)cc(OC)c1	none (no result: L3MBTL1 inh, Sfp inh)
CC(=O)Nc1ccc(S(=O)(=O)Nc2nnc(C(C)C)s2)cc1	BAZ2B block inconclusive, G9a block 25.1µM (no result: L3MBTL1 inh)
Cc1nc(NC(=O)c2ccccc2)sc1C	none
CC(=O)OCC1=C(C(=O)O)N2C(=O)[C@@H](NC(=O)Cc3cccs3)[C@H]2SC1	L3MBTL1 inh inconclusive, Sfp inh inconclusive, BAZ2B block 50.1µM, G9a block 7.52µM!, JMJD2A Tudor 79.4µM
CCOCC(O)CNc1ccccc1 (stereo unspecified)	none
Cc1cccc(NC(=O)c2sc3nc4c(c(-c5cccs5)c3c2N)CN(C)CC4)c1	Sfp inh inconclusive, BAZ2B block inconclusive, G9a block 45µM, JMJD2A Tudor inconclusive (no result: L3MBTL1 inh)
CCc1ccc(CN2CCN(C(=O)c3ccco3)CC2)cc1	Sfp inh inconclusive, HP1b binding inh inconclusive, BAZ2B block 32µM, G9a block 11µM, JMJD2A Tudor 20µM (no result: L3MBTL1 inh)
CN(C)c1ccc(C=C(c2nnnn2-c2ccccc2)c2nnnn2-c2ccccc2)cc1	none
Cc1cc(C)cc(Nc2ncc3c(n2)CC(c2ccco2)CC3=O)c1 (stereo unspecified)	HP1b binding inh inconclusive, G9a block inconclusive, JMJD2A Tudor 89µM
O=C(CC1C(=O)NCCN1Cc1cccc(Oc2ccccc2)c1)NCCn1cccn1 (stereo unspecified)	none
CC(=O)Nc1cccc(C(=O)N/N=C/c2cccc(C)n2)c1	Sfp inh inconclusive, JMJD2A Tudor 13µM (no result: L3MBTL1 inh)
Cc1ccc(NC(=O)COC(=O)C2(CC(=O)NC(C)C)CCCC2)cc1C	none (no result: Sfp inh, BAZ2B block, G9a block)
Nc1nc2c(s1)COc1ccccc1-2	Sfp inh 16µM, HP1b binding inh inconclusive, G9a block 32µM
COc1ccccc1N(CC(O)CN1CCOCC1)S(=O)(=O)c1ccccc1 (stereo unspecified)	G9a block 50µM (no result: L3MBTL1 inh)
CSc1cccc(NC(=S)N(CCCN2CCCC2)Cc2cccn2Cc2ccc(Cl)cc2)c1	Sfp inh 79.4µM, BAZ2B block 25.1µM, G9a block 35.5µM, JMJD2A Tudor 20µM (no result: L3MBTL1 inh)
Cc1c(C(=O)O)sc(S(=O)(=O)N2CCN(C(=O)CC(C)c3ccccc3)CC2)c1C(=O)O (stereo unspecified)	none (no result: L3MBTL1 inh, Sfp inh, BAZ2B block, G9a block)
